Experimental data as given in PubChem BioAssay.
“And” between values parts separate entries of the source, which are not always exact repeats. Equal entries are not always repeated. For some of these results: Results with a measured potency or affinity are listed apart. The source made the active and inactive calls.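 How the source made its calls, unless noted: active means thallium flux through the channel raised or lowered by more than 3 SD from vehicle-only wells, actives on both sides; inactive means the rest.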

Tests used:
[1] = blockers of polyQ-driven CASP3 activation – cell-based (AID 1583); details: polyglutamine-induced caspase-3 activation, cell assay; stronger effect = higher value;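 tested at 10 µM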
[2] = yeast 75Q aggregation reduction – 75Q-TubU reporter (AID 1593); details: Yeast 75Q polyglutamine aggregation reporter
[3] = restoration of touch response, mutant HTT neurons – whole organism, C. elegans mechanosensory neurons, N-terminal huntingtin (AID 1599); details: C. elegans polyQ-huntingtin mechanosensory neurons, stronger effect = higher value
[4] = blockers of cytochrome c efflux from mitochondria – biochemical, purified mitochondria (AID 1603); details: stronger effect = lower value;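 further: mouse liver mitochondria challenged with calcium chloride; signal normalized to the plate average as 100%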
[5] = polyglutamine aggregate formation blockers (AID 1604); details: polyglutamine-induced protein aggregation inhibition assay; stronger effect = higher value; tested at 2.5 µM
[6] = glutamate transport activators, MN-1 cells, MN-1 cell line (AID 1612); details: MN-1 motor neuron cells, stronger effect = higher value;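 further: tested at 1 µM final; 0% = mean of DMSO vehicle wells on each plate; positive means more glutamate uptake than control and negative means less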
[7] = 75Q-TubH aggregate inhibition, S. cerevisiae, yeast (AID 1616); details: S. cerevisiae 75Q-TubH polyglutamine aggregation suppression; stronger effect = higher value
[8] = signal quenchers or enhancers, Cy5 substrate/SSB – biochemical, NIH Clinical Collection, E. coli SSB, artefact control for HCV NS3 helicase inhibitor project (AID 743268; call rule not given here); details: Cy5-oligo bound E. coli SSB, fluorescence interference
[9] = tested on: Hepatitis C virus NS3 helicase; assay: blockers of NS3h binding to DNA – biochemical, fluorescence polarization, NIH Clinical Collection, primary screen (AID 743270; call rule not given here); details: NS3 helicase binding to Cy5-dT15 DNA, stronger effect = higher value, concentration not given here
[10] = target: Single-stranded DNA-binding protein (Escherichia coli (strain K12)) (UniProt P0AGE0); assay: SSB-ssDNA binding inhibitors – biochemical, fluorescence polarization, NIH Clinical Collection, counter-screen for HCV NS3 helicase inhibitor project (AID 743271; in the data active means inhibition above about 28%); details: E. coli SSB-DNA binding, stronger effect = higher value, concentration not given here
[11] = compounds distorting NS3 helicase fluorescence signal – biochemical, NIH Clinical Collection, artefact control for HCV NS3 helicase inhibitor project (AID 743272; call rule not given here;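 further: HCV NS3 helicase with a Cy5 labelled single stranded DNA probe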); details: fluorescence interference counterscreen, HCV NS3 helicase assay; stronger effect = lower value
[12] = target: Calcium-activated potassium channel subunit alpha-1 (Homo sapiens) + Leucine-rich repeat-containing protein 26 (Homo sapiens) (UniProt Q12791+Q2I0M4); assay: BK channel mutant inhibitors and activators – cell-based, U2OS BacMam, thallium flux, beta subunits, selectivity assay, profiling panel (AID 1259406); details: U2OS BacMam BK variants, F380Y/Slo1WT/gamma1, at 30 µM;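 further: initial slope of Thallos dye fluorescence rise after thallium is added; log ratio against the mean of 0.3% DMSO vehicle wells on the same plate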
Calcium-activated potassium channel subunit alpha-1 (Homo sapiens) + Leucine-rich repeat-containing protein 26 (Homo sapiens), sequence (Q2I0M4 whole entry, looked up, one chain of several): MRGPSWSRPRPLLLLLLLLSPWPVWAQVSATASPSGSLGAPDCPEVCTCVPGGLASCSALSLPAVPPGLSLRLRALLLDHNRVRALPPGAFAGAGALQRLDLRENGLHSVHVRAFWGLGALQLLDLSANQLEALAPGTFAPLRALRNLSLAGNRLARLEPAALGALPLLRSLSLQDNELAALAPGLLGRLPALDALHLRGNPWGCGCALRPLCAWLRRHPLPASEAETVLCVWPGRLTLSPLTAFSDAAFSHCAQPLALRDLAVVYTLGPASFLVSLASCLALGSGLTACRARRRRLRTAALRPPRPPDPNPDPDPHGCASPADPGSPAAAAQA

[13] = tested on: R275C; assay: as above; details: U2OS BacMam BK variants, at 30 µM
[14] = tested on: R275C/beta1; assay: as above; details: U2OS BacMam BK variants, at 30 µM
[15] = tested on: R275C/beta2Delta; assay: as above; details: U2OS BacMam BK variants, at 30 µM
[16] = tested on: R275C/beta4; assay: as above; details: U2OS BacMam BK variants, at 30 µM
[17] = tested on: R275C/Slo1WT/beta2; assay: as above; details: U2OS BacMam BK variants, at 30 µM

## O=c1[nH]cnc2[nH]ncc12
[1]
  inhibition: 14.4%
[2]
  score: 1.09
[3]
  rescue above control: 2.94
[4]
  cytochrome c release ratio: 0.77
[5]
  inhibition of aggregation: 60.9%
[6]
  glutamate uptake change: -7.44%
[7]
  aggregation suppression score: 1.87
[8]
  fluorescence ratio: 1.02 (inactive)
[9]
  inhibition: -5% (inactive)
[10]
  inhibition: -3.53% (inactive)
[11]
  fluorescence ratio: 0.99 (inactive)
[12]
  log fold change Tl+ flux: 0.0214 (inactive)
[13]
  log fold change Tl+ flux: 0.00104 (inactive)
[14]
  log fold change Tl+ flux: 0.0222 (inactive)
[15]
  log fold change Tl+ flux: 0.0262 (inactive)
[16]
  log fold change Tl+ flux: 0.0379 (inactive)
[17]
  log fold change Tl+ flux: 0.0394 (inactive)

## NS(=O)(=O)c1cc2c(cc1Cl)NCNS2(=O)=O
[1]
  inhibition: -3.39%
[2]
  score: 1.21
[3]
  rescue above control: 7.5
[4]
  cytochrome c release ratio: 1.08
[5]
  inhibition of aggregation: 3.17%
[6]
  glutamate uptake change: 8.53%
[7]
  aggregation suppression score: 0.805
[8]
  fluorescence ratio: 0.125 (active)
[9]
  inhibition: -5% (inactive)
[10]
  inhibition: -3.53% (inactive)
[11]
  fluorescence ratio: 1 (inactive)
[12]
  log fold change Tl+ flux: -0.0022 (inactive)
[13]
  log fold change Tl+ flux: -0.00411 (inactive)
[14]
  log fold change Tl+ flux: 0.0065 (inactive)
[15]
  log fold change Tl+ flux: -0.0287 (inactive)
[16]
  log fold change Tl+ flux: 0.00368 (inactive)
[17]
  log fold change Tl+ flux: 0.0144 (inactive)

## COCCOC(=O)C1=C(C)NC(C)=C(C(=O)OC(C)C)C1c1cccc([N+](=O)[O-])c1 (stereo not drawn)
[8]
  fluorescence ratio: 0.87 (inactive)
[9]
  inhibition: 6.77% (inactive)
[10]
  inhibition: 15.3% (inactive)
[11]
  fluorescence ratio: 0.92 (inactive)
[12]
  log fold change Tl+ flux: 0.0377 (inactive)
[13]
  log fold change Tl+ flux: -0.000869 (inactive)
[14]
  log fold change Tl+ flux: -0.0169 (inactive)
[15]
  log fold change Tl+ flux: -0.0566 (inactive)
[16]
  log fold change Tl+ flux: -0.0265 (inactive)
[17]
  log fold change Tl+ flux: -0.0323 (inactive)

## N[C@@H]1CONC1=O
[1]
  inhibition: 3.67%
[2]
  score: 1.72
[3]
  rescue above control: -2.84
[4]
  cytochrome c release ratio: 0.8
[5]
  inhibition of aggregation: 65.4%
[6]
  glutamate uptake change: -3.66%
[7]
  aggregation suppression score: 1.32
[8]
  fluorescence ratio: 0.99 (inactive) and 1.05 (inactive)
[9]
  inhibition: 5.94% (inactive) and -1.36% (inactive)
[10]
  inhibition: 2.98% (inactive) and 0.29% (inactive)
[11]
  fluorescence ratio: 0.95 (inactive) and 1.03 (inactive)
[12]
  log fold change Tl+ flux: -0.0244 (inactive) and 0.0135 (inactive)
[13]
  log fold change Tl+ flux: -0.00755 (inactive) and 0.0374 (inactive)
[14]
  log fold change Tl+ flux: 0.00647 (inactive) and 0.0301 (inactive)
[15]
  log fold change Tl+ flux: 0.0216 (inactive) and -0.0265 (inactive)
[16]
  log fold change Tl+ flux: 0.00356 (inactive)
[17]
  log fold change Tl+ flux: -0.00809 (inactive)

## CCc1cc(C(N)=S)ccn1
[1]
  inhibition: 13.5%
[2]
  score: 1.02
[3]
  rescue above control: -3.77
[4]
  cytochrome c release ratio: 1.06
[5]
  inhibition of aggregation: 78.8%
[6]
  glutamate uptake change: 15.8%
[7]
  aggregation suppression score: 1.09
[8]
  fluorescence ratio: 1.03 (inactive)
[9]
  inhibition: -4.09% (inactive)
[10]
  inhibition: -4.29% (inactive)
[11]
  fluorescence ratio: 1.01 (inactive)
[12]
  log fold change Tl+ flux: 0.00124 (inactive)
[13]
  log fold change Tl+ flux: 0.0202 (inactive)
[14]
  log fold change Tl+ flux: -0.00453 (inactive)
[15]
  log fold change Tl+ flux: -0.00222 (inactive)
[16]
  log fold change Tl+ flux: 0.0412 (inactive)
[17]
  log fold change Tl+ flux: 0.00968 (inactive)

## OC(Cn1cncn1)(Cn1cncn1)c1ccc(F)cc1F
[1]
  inhibition: -12.6%
[2]
  score: 0.67
[3]
  rescue above control: -3.31
[4]
  cytochrome c release ratio: 0.79
[5]
  inhibition of aggregation: 0%
[6]
  glutamate uptake change: -9.51%
[7]
  aggregation suppression score: 0.253
[8]
  fluorescence ratio: 1.05 (inactive)
[9]
  inhibition: -3.18% (inactive)
[10]
  inhibition: -4.29% (inactive)
[11]
  fluorescence ratio: 1.02 (inactive)
[12]
  log fold change Tl+ flux: -0.0185 (inactive)
[13]
  log fold change Tl+ flux: 0.0468 (inactive)
[14]
  log fold change Tl+ flux: 0.023 (inactive)
[15]
  log fold change Tl+ flux: 0.0182 (inactive)
[16]
  log fold change Tl+ flux: 0.0436 (inactive)
[17]
  log fold change Tl+ flux: 0.0134 (inactive)

## CC(C)Cc1ccc(C(C)C(=O)O)cc1 (stereo not drawn)
[1]
  inhibition: -4.83%
[2]
  score: 0.01
[3]
  rescue above control: 11.4
[4]
  cytochrome c release ratio: 0.94
[5]
  inhibition of aggregation: 47.1%
[6]
  glutamate uptake change: 16.3%
[7]
  aggregation suppression score: -0.00282
[12]
  log fold change Tl+ flux: -0.0267 (inactive)
[13]
  log fold change Tl+ flux: 0.00709 (inactive)
[14]
  log fold change Tl+ flux: -0.00083 (inactive)
[15]
  log fold change Tl+ flux: -0.00841 (inactive)
[16]
  log fold change Tl+ flux: -0.0471 (inactive)
[17]
  log fold change Tl+ flux: 0.0328 (inactive)

## CC1(C)O[C@@H]2[C@@H](CO[C@@]3(COS(N)(=O)=O)OC(C)(C)O[C@@H]23)O1
[8]
  fluorescence ratio: 1.04 (inactive)
[9]
  inhibition: -0.4% (inactive)
[10]
  inhibition: -6.26% (inactive)
[11]
  fluorescence ratio: 1.02 (inactive)
[12]
  log fold change Tl+ flux: 0.0353 (inactive)
[13]
  log fold change Tl+ flux: -0.04 (inactive)
[14]
  log fold change Tl+ flux: 0.0176 (inactive)
[15]
  log fold change Tl+ flux: 0.0245 (inactive)
[16]
  log fold change Tl+ flux: -0.0182 (inactive)
[17]
  log fold change Tl+ flux: 0.00527 (inactive)
